The whole screen tested about 2,300 compounds, of which about 350 (15%) were called active. How the calls were made is not given here. These entries were drawn from the full list. Results with a measured potency or affinity are listed apart.

The test in a line: HepG2 cell cytotoxicity, dose response, cytotoxicity control for non-replicating M. tuberculosis project (AID 489018).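 Further: HepG2 human liver cells.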 The following applies: series mostly up to 20 µM.
Turning to `CCc1ccc(NC(=O)C(=O)NNC(=O)COc2cccc(OC)c2)cc1`, the result was inactive.
Turning to `O=C(NNc1nc2cc3c(cc2s1)OCCO3)c1ccccc1`, the result was inactive.
The result for `O=[N+]([O-])c1ccc(CNc2cccc(Cl)c2)s1` reads “inactive”; that for `CC1=NN(C(=O)c2csc(C)c2C)C(O)(C(F)(F)F)C1` (configuration not stated), “inactive”; that for `CCOCC(=O)Nc1nc2ccc(C)cc2s1`, “inactive”.
As for `CCN(CC)CCSc1nnc2c3cc(C)ccc3n(Cc3ccccc3)c2n1`, the molecule was classed as inactive.
Under `O=C(Nc1nc2ccccc2n1CCN1CCCC1)c1ccc(Cl)cc1` stands “inactive”; under `O=C(Nc1nc2ccccc2n1CCN1CCCC1)C1CCCCC1`, “inactive”; under `Cc1cccc(NC(=O)COC(=O)CCc2c[nH]c3ccccc23)c1`, “inactive”.
As to `O=C(COC(=O)c1ccccc1Cl)NCCC1=CCCCC1`, the result was inactive.
Take `O=c1cc2[nH]c3ccccc3c(=O)n2nc1-c1ccccc1`: the molecule was classed as inactive.
The result for `CC1CC(C)CN(C(=O)COC(=O)c2ccc([N+](=O)[O-])o2)C1` (configuration not stated) reads “inactive”.
Under `COc1ccc(CCCC(=O)NCc2ccccc2)cc1C` stands “inactive”; under `COc1ccc(S(=O)(=O)NCc2ccc3c(c2)cc(C)n3C)cc1`, “inactive”.
Under `COC(=O)COc1ccc2c(-c3ccc(OC)cc3)cc(=O)oc2c1` stands “inactive”; under `C=C1CCC[C@]2(C)C[C@H]3OC(=O)C(CNC(C)CCCC(C)C)[C@H]3CC12` (some centres not stated), “inactive”; under `O=C(Oc1ccccc1Cl)c1ccc2c(=O)n3c(nc2c1)CCC3`, “inactive”.
Consider `CC(/C=C/c1cccc([N+](=O)[O-])c1)=N\NC(=O)c1ccncc1`, for which the molecule was called inactive.
Under `COC(=O)COc1cccc(/C=N/NC(=O)CCSc2ccccc2)c1` stands “inactive”.
Under `O=C(N/N=C/c1ccc[nH]1)c1ccc2c(c1)OCO2` stands “inactive”.
The result for `Cc1occc1C(=O)N/N=C/C(Br)=C\c1ccccc1` reads “inactive”; that for `O=C(N/N=C\c1ccccc1OCc1ccccc1)c1ccco1`, “inactive”; that for `CC(/C=C/c1ccccc1)=N\NC(=O)c1ccc2c(c1)OCCO2`, “inactive”.
For the molecule `C/C(=N\NC(=O)c1cccs1)c1ccc2c(c1)OCO2`, the molecule was classed as inactive.
Under `Cc1occc1C(=O)N/N=C/c1ccc[nH]1` stands “inactive”; under `C/C(Cn1nnc([N+](=O)[O-])n1)=N\NC(=O)c1ccncc1`, “inactive”; under `COC(=O)CN(C#N)c1nc(SC)nc(N(C)C)n1`, “inactive”.
The result for `O=C1CCC/C(=N/Nc2ccc(Cl)cc2)C1` reads “inactive”; that for `CCOCCOC(=O)c1ccc(NC(=O)C2COc3ccccc3O2)cc1` (configuration not stated), “inactive”; that for `Cc1cc(Cl)ccc1OC(C)C(=O)Nc1ccc([N+](=O)[O-])cn1` (configuration not stated), “inactive”.
For the molecule `Cc1ccc(C)c(NC(=O)c2cc([N+](=O)[O-])cc([N+](=O)[O-])c2)c1`, the outcome was inactive.
The result for `O=C(CCc1ccc(Oc2cc([N+](=O)[O-])cc([N+](=O)[O-])c2)cc1)N1CCCCC1` reads “inactive”.

The values above are taken from PubChem BioAssay AID489018 (Southern Research Specialized Biocontainment Screening …, 2010).
